# Results as given in PubChem BioAssay AID1964107 (National Center for Advancing Translational Sciences (NCATS), 2024).
# Screen size: about 31,000 compounds; about 360 (1.2%) were called active. Another 8% or so got no clear call; they are omitted. Many of the other results were omitted from the sample, so actives are more common in it than they were. Values without a mark were called inactive. Calls follow the shape of the full dose curve.
# Target: Polyprotein P1234 (Chikungunya virus (strain S27-African prototype)) (UniProt Q8JUX6)
# Sequence (Q8JUX6 whole entry, looked up): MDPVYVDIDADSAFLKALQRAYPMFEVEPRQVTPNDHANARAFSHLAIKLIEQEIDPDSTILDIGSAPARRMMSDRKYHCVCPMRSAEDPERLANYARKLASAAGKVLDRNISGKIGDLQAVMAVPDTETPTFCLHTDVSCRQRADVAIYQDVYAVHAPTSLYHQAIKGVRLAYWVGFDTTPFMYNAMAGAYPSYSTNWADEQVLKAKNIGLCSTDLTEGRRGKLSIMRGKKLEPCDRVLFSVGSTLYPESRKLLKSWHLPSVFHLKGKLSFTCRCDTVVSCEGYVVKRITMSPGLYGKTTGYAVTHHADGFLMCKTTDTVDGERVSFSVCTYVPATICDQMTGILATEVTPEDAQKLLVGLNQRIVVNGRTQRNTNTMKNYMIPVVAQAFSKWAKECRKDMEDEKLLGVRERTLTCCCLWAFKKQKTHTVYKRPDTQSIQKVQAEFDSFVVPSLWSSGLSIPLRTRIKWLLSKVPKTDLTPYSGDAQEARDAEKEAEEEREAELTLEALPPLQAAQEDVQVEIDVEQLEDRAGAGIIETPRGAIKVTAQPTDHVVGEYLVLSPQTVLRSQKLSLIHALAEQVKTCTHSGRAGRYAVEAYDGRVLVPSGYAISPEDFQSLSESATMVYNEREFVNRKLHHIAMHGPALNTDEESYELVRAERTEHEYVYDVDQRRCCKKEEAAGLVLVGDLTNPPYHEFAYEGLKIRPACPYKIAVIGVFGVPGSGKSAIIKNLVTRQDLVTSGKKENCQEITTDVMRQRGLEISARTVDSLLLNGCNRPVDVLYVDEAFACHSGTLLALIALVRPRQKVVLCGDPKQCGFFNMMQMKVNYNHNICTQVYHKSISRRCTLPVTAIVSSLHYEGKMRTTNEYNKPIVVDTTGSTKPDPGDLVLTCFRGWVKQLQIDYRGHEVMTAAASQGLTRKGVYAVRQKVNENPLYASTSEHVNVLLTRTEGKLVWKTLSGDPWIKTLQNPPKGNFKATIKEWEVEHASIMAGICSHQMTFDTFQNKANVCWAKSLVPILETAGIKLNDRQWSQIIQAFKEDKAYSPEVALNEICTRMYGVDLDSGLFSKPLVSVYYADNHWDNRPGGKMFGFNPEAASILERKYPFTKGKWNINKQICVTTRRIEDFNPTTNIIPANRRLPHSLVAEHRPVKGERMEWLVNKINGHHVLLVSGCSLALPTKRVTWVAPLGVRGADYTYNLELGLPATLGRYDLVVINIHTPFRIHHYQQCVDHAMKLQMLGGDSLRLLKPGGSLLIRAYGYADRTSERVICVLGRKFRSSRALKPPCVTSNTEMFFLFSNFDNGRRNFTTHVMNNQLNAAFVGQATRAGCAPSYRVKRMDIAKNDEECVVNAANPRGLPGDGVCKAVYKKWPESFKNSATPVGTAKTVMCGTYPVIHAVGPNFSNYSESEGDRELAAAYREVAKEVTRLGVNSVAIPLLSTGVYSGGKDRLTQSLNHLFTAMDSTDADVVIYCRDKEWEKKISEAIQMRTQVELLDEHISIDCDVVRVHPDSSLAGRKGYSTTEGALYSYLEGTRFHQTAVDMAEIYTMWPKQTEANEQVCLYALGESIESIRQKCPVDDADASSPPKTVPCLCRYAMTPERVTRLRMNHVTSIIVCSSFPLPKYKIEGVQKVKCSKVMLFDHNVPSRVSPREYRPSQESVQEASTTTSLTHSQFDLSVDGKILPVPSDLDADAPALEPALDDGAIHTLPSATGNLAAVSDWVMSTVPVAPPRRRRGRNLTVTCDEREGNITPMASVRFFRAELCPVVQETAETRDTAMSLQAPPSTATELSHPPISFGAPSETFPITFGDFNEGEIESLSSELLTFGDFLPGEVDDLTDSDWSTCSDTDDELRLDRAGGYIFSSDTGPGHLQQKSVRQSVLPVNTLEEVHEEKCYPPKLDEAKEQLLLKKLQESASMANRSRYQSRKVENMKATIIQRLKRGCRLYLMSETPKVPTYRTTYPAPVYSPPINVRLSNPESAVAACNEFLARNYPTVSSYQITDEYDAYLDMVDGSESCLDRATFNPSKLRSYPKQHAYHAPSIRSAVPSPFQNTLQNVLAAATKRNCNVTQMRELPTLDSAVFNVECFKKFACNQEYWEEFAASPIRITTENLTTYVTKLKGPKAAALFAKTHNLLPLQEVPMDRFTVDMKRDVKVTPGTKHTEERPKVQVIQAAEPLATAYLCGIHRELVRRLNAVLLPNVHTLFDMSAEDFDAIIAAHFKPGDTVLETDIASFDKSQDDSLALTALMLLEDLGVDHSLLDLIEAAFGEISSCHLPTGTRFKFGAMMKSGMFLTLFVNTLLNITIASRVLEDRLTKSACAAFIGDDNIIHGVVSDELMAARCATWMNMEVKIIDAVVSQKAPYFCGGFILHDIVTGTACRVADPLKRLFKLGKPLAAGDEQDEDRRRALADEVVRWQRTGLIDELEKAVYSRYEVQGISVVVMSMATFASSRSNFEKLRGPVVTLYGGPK
# Test: Primary qHTS for inhibitors of NSP2Pro chikungunya virus (CHIKV); also: nearly all actives have a fitted effect of over 60% in size
# Conditions: FRET peptide cleavage, fluorescence 1 h; series mostly up to 24.9 µM; activity change, negative = inhibition: at the top concentration
# Source text: PI: Natalia J. Martinez Ph.D. National Center for Advancing Translational Sciences (NCATS), National Institute of Health (NIH), Rockville, Maryland Chikungunya virus (CHIKV) is a mosquito-borne RNA virus that has emerged as one of the most important global arboviral threats in the last decade. Although the first CHIKV vaccine has recently been FDA approved for use in healthy adults at increased risk, to date, there are no available antiviral drugs for CHIKV infection. CHIKV nsP2 protease plays a crucial role in the processing of the viral polypeptide precursor to release enzymes required for viral replication, thus making it a promising drug target for antiviral discovery. Here, we established a high-throughput pipeline to identify small molecule inhibitors of nsP2 proteolytic activity. The pipeline is composed of a suite of 1,536-well in vitro assays to support quantitative high-throughput (qHTS) screening campaigns. Specifically, we developed a fluorescence resonance energy transfer (FRET)-based assay using a fluorogenic peptide substrate encompassing an endogenous cleavage site and purified recombinant protease domain (nsP2pro). Using this assay, we interrogated ~37,000 small molecules, including those in drug repurposing libraries as well as chemically diverse and medicinal chemistry-friendly compounds. Hits were selected for follow-up validation against full-length nsP2 and an additional peptide. FRET-based 1,536-well assays for papain, hepatitis C virus NS3-4A, and human furin proteases were implemented to characterize compound selectivity. […] Novel compounds were identified to be potential nsP2 inhibitors and molecular docking analyses were performed to explain the binding mode of selected hits. In vitro antiviral activity was evaluated for a subset of compounds using a high-throughput CHIKV infection assay. To our knowledge, the pipeline presented here is unprecedented for CHIKV antiviral discovery research.
# PROTOCOL TABLE (as described by Inglese J, Shamu CE and Guy RK. 2007) SEQUENCE No. (e.g., 1, 2, 3, etc.); […] (e.g., Cells, Incubation, Reagent, etc.); VALUE; DESCRIPTION. 1; Control / Compound; 20 nL; Echo 655 acoustic dispenser, Greiner 1536-well solid bottom black plate. 2; Enzyme; 4 uL; BioRAPTR FRD liquid dispenser (Beckman Coulter). 3; Incubation; 15 min; room temperature. 4; Reagent; 4 uL; 2.5 uM Peptide 2 substrate. 5; Incubation; 1 hr; room temperature. 6; Detection; Fluorescence; WiewLux microplate reader (PerkinElmer), 525 nm excitation, 598/25 nm emission. NOTES (numbers refer to sequence numbers above). 1. Briefly, 20 nL DMSO, positive control ZnAc (20nM final concentration), and test compounds were transferred into a 1,536-well solid bottom black plate (789176-F, Greiner One) via Echo 655 acoustic dispenser (Beckman Coulter). For primary screens, compounds were tested at 7 concentrations, 1:3 dilution points ranging from 25 uM to 34 nM. Follow-up confirmatory screens were carried out at 11 concentrations, 1:3 dilution points from 25 uM to 0.42 nM. 2. Four uL nsP2pro enzyme mix (150 nM final concentration) in 10 mM Tris-HCl pH 8.0 with 0.01% Tween 20 assay buffer was dispensed into the plate using a BioRAPTR FRD liquid dispenser (Beckman Coulter). 3. The plate was incubated at room temperature (protected from light) for 15 min 4. Four microliter of peptide 2 substrate (2.5 uM final concentration) in assay buffer was added to the plate. 5. After 1 hour, plates were immediately read on a ViewLux high-throughput CCD imager (Exposure = 10 sec, Gain = High, Speed = Slow, Binning = 2X). The above assay was also incorporated in the NCATS HTS facility41, which allowed for robotic liquid and compound dispensing, microplate handling, and fluorescence reading.. REFERENCE: Inglese J, Shamu CE and Guy RK, Reporting data from high throughput screening of small molecule libraries, Nature Chemical Biology, 2007, 3(8): 438-441. doi.org/10.1038/nchembio0807-438.
# % is scaled to controls: 0 for no effect and ±100 for the full control effect; potency is read from the fitted curve at half-maximal effect.
Compound,"activity change, negative = inhibition",outcome,Potency
O=C(Cc1ccccc1)Nc1sc2c(c1C(=O)Nc1ccc(Br)cc1)CCC2,12.8% (inactive),,
O=C(CN1CCOC1=O)N1CCn2nc(C(O)Cc3ccccc3)cc2C1 (stereo unspecified),-4.53% (inactive),,
O=C(c1cccc(F)c1)N1CCCC(CN2CCOCC2)CC1 (stereo unspecified),-18.1% (inactive),,
COc1cc(C(CC(=O)NCCC(C)C)N2Cc3ccccc3C2=O)cc(OC)c1OC (stereo unspecified),-20.7% (inactive),,
COc1cccc(-c2cn3c(n2)N(C(=O)c2cnccn2)CCC3)c1,5.42% (inactive),,
Cc1ccsc1C(=O)C1CCCN(Cc2ccc(OC(C)C)c(CO)c2)C1 (stereo unspecified),,inactive,
Cc1cccc(NC(=O)CSc2ncc(-c3ccccc3)[nH]2)c1C,-16.9% (inactive),,
O=C(Nc1ccc2ncnc(N3CCCCC3)c2c1)C1CCCCC1,,inactive,
Cc1cnn(CCC(=O)N2CCC3(CCNCC3)CC2)c1,-10.6% (inactive),,
NC(=O)CN1CC2(CCC1=O)CCN(C[C@@H](O)CO)CC2,,inactive,
COc1ccc(C2CC(=O)N(Cc3ccccc3C)c3c2c(C)nn3-c2nc(C)cc(C)n2)c(OC)c1 (stereo unspecified),-7.48% (inactive),,
CN[C@H]1CN(c2ccc3c(=O)c(C(=O)O)cn(-c4nccs4)c3n2)C[C@@H]1OC,-5.01% [at 5.1 µM] (inactive),,
CCOc1ccc(CNC(=O)c2ccc3nc(CC)c(CC)nc3c2)cc1OC,-2.04% (inactive),,
Cn1c(C(=O)N2CCC(C(=O)N3CCN(c4ccccc4)CC3)CC2)cc2sccc21,3.22% (inactive),,
O=C(Nc1ccc(O)c(-c2nc3ccccc3o2)c1)c1ccc(-c2cccc(Cl)c2)o1,-11.1% (inactive),,
Cc1cc(C(=O)NC2CC(c3cc(=O)[nH]cn3)C2)cc(S(N)(=O)=O)c1C (stereo unspecified),,inactive,
CCOC(=O)c1cccc(NC(=O)Cn2cnc3nc4c(cc3c2=O)CCCC4)c1,-27.2% (inactive),,
O=C(Cn1nc(C2CC2)ccc1=O)NCCc1ccccc1,-6.14% (inactive),,
O=C1C(F)N([S+](=O)([O-])c2ccc3c(c2)OCCO3)CCN1[S+](=O)([O-])c1c(F)cccc1F (stereo unspecified),,inactive,
Cc1ncc([N+](=O)[O-])n1C[C@H](O)CN1CCOCC1,11.8% (inactive),,
Fc1cc(Nc2nc(-c3ccncc3)nc3ccccc23)ccc1N1CCCCC1,,inactive,
CCOC(=O)c1c(S(=O)(=O)NCC(=O)Nc2ccc(Cl)c(C(F)(F)F)c2)c(C)n(C)c1C,-19.1% (inactive),,
O=C(CSc1nccn1C1CCCC1)Nc1cc(C(F)(F)F)ccc1Cl,-12.2% (inactive),,

Compound,"activity change, negative = inhibition",outcome,Potency
O=C(N[C@@H]1CCOC[C@H]1OCCO)c1ccc2c(c1)ncn2CCO,-3.4% (inactive),,
CC(=O)N1Cc2ccccc2CC2(CCN(Cc3ccc(O)cc3)CC2)C1,-17.4% (inactive),,
COc1ccc(Cc2nc3ccc(C(=O)NCc4ccccc4Cl)cc3o2)cc1,-15.7% (inactive),,
CC12CCC(O)CC1=CCC1C2CCC2(C)C(c3cccnc3)=CCC12 (stereo unspecified),-16.8% [at 10 µM] (inactive),,
COc1ccccc1N1CCN(c2ccc(=O)n(CC(=O)NCc3ccc(OC(C)C)cc3)n2)CC1,-12.8% (inactive),,
OCC1(CCCc2ccccc2)CCCNC1 (stereo unspecified),,inactive,
O=C(O)c1ccc(CSc2nc3cccnc3n2Cc2cccc(F)c2)cc1,-15.8% (inactive),,
Cc1cnc(C2CCC2)n1C1CCN(C(=O)CCC2CCCC2)CC1,-1.69% (inactive),,
CC(C)Nc1ncc(C(=O)NC2CCCN(CCc3ccccc3)C2)cn1 (stereo unspecified),4.22% (inactive),,
O=C(NCC(c1ccco1)S(=O)(=O)c1cccs1)c1ccc(F)cc1 (stereo unspecified),-9.32% (inactive),,
COc1ccc(NC(=O)Cn2c(=O)n(CCC(C)C)c(=O)c3cccnc32)cc1Cl,-5.33% (inactive),,
O=C(Nc1ncc(Cc2ccc(C(F)(F)F)cc2)s1)c1ccc(-c2ccc([N+](=O)[O-])cc2)o1,-11.4% (inactive),,
CCOC(=O)c1cc2c(=O)n3ccccc3nc2n(CCCOC)c1=NC(=O)C(C)Oc1ccccc1 (stereo unspecified),-15% (inactive),,
CCOc1ccc(NC(=O)c2c(NC(=O)Cc3ccccc3)sc3c2CCC(C)C3)cc1 (stereo unspecified),,,3.38 µM (active)
COC([CH2][Hg])CNC(=O)c1ccccc1OCC(=O)O (stereo unspecified),,,1.49 µM (active)
COc1ccc(-c2ccccc2C(=O)NCC#N)nn1,,inactive,
Cn1nnnc1Sc1ncnc2scc(-c3ccccc3[N+](=O)[O-])c12,-0.0419% (inactive),,
Cc1ccc(C(=O)NC2CCN(C#N)CC2)cc1,-7.02% (inactive),,
COc1ccc(CN2CCN(CCCSc3cc(C(C)(C)C)c(O)c(C(C)(C)C)c3)CC2)c(OC)c1OC,11.3% [at 5.1 µM] (inactive),,
Cc1nn(C(C)C(=O)NCCc2ccccc2)c(=O)c2c1sc1ccccc12 (stereo unspecified),-15.8% (inactive),,
C[C@@H]1[C@H](O)[C@@H]2OC(=O)C3=C2[C@H](CCC3)[C@@]12C[C@@H](c1ccoc1)OC2=O,,,5.44 µM (active)
Cc1nn(Cc2ccccc2Cl)c(C)c1CN(C)CC(O)COc1ccc(Cl)cc1 (stereo unspecified),0.58% (inactive),,
COc1ccc(C2=Nn3c(nnc3-c3ccccc3O)SC2)cc1,2.77% (inactive),,
